# B2AR arrestin – qHTS assay of beta-arrestin-biased ligands of beta2-adrenergic receptor | Beta-2 adrenergic receptor (Homo sapiens), P07550 | beta-arrestin recruitment to beta2AR, cell-based reporter | Potency, µM (top dose mostly 46.1 µM), without a hit: at the highest dose activation, most hits filed as activators | hit rate 0.02% among 330,000 | AID 492947, 2010;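 note: potency is the fitted concentration of half-maximal effect; 0% = DMSO controls and full agonism = EC100 isoproterenol or metaproterenol; nearly all actives have a fitted effect of over 65% in size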
# DRD3 agonist – qHTS of D3 Dopamine Receptor Agonist: qHTS. D3R DiscoveRx beta-arrestin cells, luminescence, 90 min. max activation, %. hit rate 0.58% among 410,000; in the data active = max activation above about 30%; note: 0% is about no effect
# Target sequence (P35462 whole entry, looked up): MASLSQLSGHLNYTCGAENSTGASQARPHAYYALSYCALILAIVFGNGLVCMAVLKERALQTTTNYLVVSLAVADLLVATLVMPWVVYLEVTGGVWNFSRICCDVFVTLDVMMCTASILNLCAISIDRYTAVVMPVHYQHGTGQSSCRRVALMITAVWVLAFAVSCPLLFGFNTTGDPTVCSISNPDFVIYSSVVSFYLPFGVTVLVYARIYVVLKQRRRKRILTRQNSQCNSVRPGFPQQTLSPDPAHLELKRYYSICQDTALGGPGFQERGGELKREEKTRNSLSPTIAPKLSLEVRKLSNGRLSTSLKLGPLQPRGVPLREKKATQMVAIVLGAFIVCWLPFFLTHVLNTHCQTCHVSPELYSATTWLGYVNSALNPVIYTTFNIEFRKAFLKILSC
#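 Agonist-mode cell screen: cells plated at 1500/well and incubated overnight at 37 °C, then exposed to library compounds for 90 min at 37 °C. Detection reagent was added for 30–60 min at room temperature, and luminescence was read.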
# PTHR1 agonist – qHTS for PTHR1 Agonists: Primary Screen; Parathyroid hormone/parathyroid hormone-related peptide receptor (Homo sapiens), Q03431; HEK293 GP2 PTHR1 cells, GloSensor cAMP luminescence, 1 h; Potency, µM (titrated, usually from 115 µM), for inactives: at the highest dose activation, most hits filed as activators; hit rate 0.075% among 410,000; AID 743266, 2014; note: potency is the fitted concentration of half-maximal effect; nearly all actives have a fitted effect of over 55% in size
#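 HEK-293-derived GP2 cells expressing PTHR1 and a GloSensor cAMP reporter, 3,000/well, plated overnight, given luciferin plus IBMX (each 0.5 mM as added) for 1 h at 37 °C, then compound for 1 h at 37 °C. Luminescence was read after 15 min at room temperature.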
# D3 antag – qHTS of D3 Dopamine Receptor Antagonist: qHTS; D(3) dopamine receptor (Homo sapiens), P35462; D3R cells, DiscoveRx beta-arrestin luminescence, antagonist mode; active compounds read low; max response, negative = inhibition, %; hit rate 2.5% among 360,000; AID 652054, 2013; in the data active = max response below about -50%; inconclusive = no clear call, values can overlap the other calls; note: % is set by controls: 0 for no effect and ±100 for the full control effect
#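 Cells expressing the human receptor were seeded at 1500 cells/well, incubated overnight at 37 degrees C in 5% CO2, then exposed to library compounds with dopamine controls for 90 minutes at 37 degrees C before luminescent detection.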
# RGS4 inhibitor – Inhibitors of Regulator of G Protein Signaling (RGS) 4: qHTS. Regulator of G-protein signaling 4 (Homo sapiens), P49798. Transcreener GDP fluorescence polarization, RGS4-accelerated GTP hydrolysis. Potency, µM (titrated, usually from 114 µM), inactives show at the top dose activity change, negative = inhibition, most hits filed as inhibitors. hit rate 0.039% among 390,000. AID 504845, 2011; note: potency is the fitted concentration of half-maximal effect; % is set by controls: 0 for no effect and ±100 for the full control effect; nearly all actives have a fitted effect of over 75% in size
# Target sequence (P49798 whole entry, looked up): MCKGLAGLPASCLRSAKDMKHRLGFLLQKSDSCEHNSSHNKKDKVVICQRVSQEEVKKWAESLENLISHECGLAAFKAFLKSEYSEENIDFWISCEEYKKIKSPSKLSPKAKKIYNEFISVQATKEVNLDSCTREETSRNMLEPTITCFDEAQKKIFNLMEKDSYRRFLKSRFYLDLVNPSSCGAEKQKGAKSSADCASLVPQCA
#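 MLSMR compounds (23 nl, pin-transferred) preincubated 10 min at room temperature with a 500nM (2x) first reagent, then RGS4 at 900nM (2x) plus Transcreener GDP mix added; fluorescence polarization (620/688 nm) read before and after 90 min at 30 °C.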
# BRCA1 expr act – qHTS Assay to Identify Small Molecule Activators of BRCA1 Expression; MCF7-BRCA1-FFLuc reporter, luminescence, 48 h; response scale: scaled: vehicle 0%, 10 µM genistein 100%; hit rate 1.1% among 380,000; AID 624202, 2012; Potency, µM (highest dose often 46.1 µM), for the others: at the highest dose activation, hits mostly activators; note: potency is the fitted concentration of half-maximal effect; nearly all actives have a fitted effect of over 80% in size
#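 MCF7 cells carrying a BRCA1-firefly luciferase reporter (2000 cells/well, phenol-red free MEM) were attached for 2 h at 37 °C, then given compounds for 48 h. Luminescence was read 15 min after luciferase reagent; activity normalized to genistein (10 microM) and DMSO.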
# * hit, by the source's call; i = inactive; ? = inconclusive; . = no result given; [ ] = dose if it differs, or a comment. This is a sample that favours compounds with a hit; in the whole collection about 3.7% have one here. Unless noted, calls come from the whole dose curve; as a rule, active = well fitted curve in the direction sought with a large enough effect; inconclusive = small, poorly fitted or top-dose-only effect, or another doubt; inactive = no such curve, though single readings can be large; an effect the other way counts as inactive or inconclusive.
SMILES,B2AR arrestin,DRD3 agonist,PTHR1 agonist,D3 antag,RGS4 inhibitor,BRCA1 expr act
CC(C)c1ccc(NC(=S)NC2CCN(Cc3ccccc3)CC2)cc1,0%,-21,i,?,-20%,-83%
N=C(N)c1ccc(OCCCOc2ccc(C(=N)N)cc2Br)c(Br)c1,.,-23,.,.,.,.
CN(C)c1ccc(CNC(=O)C(Cc2ccccc2)NS(=O)(=O)c2ccc3c(c2)oc(=O)n3C)cc1 (stereo not given),.,14,-35%,.,-27%,.
CN1CCN(c2ccccc2/C=N/NC(=O)c2cccnc2)CC1,0%,-18,-22%,-50*,5%,-8%
O=C(/C=C/c1ccccc1Cl)c1ccccc(=O)c1O,-1%,-19,-20%,-77*,?,-82%
CN(CC(=O)N1CCCc2c1c(=O)oc1ccc(O)cc21)Cc1ccccc1,0%,-11,-2%,-68*,-23%,-2%
Cc1ccc(C)c(CNC(=O)Nc2ccccc2)c1,0%,8,-3%,-5,3%,7.1µM*
CCc1ccc(S(=O)(=O)N2c3ccc(C)cc3C3CN(C)CCC32)cc1 (stereo not given),0%,-20,-24%,?,-32%,-2%
CCOC(=O)C1CC2=C(CCCC2=O)NC1=O (stereo not given),.,25,-18%,14,-15%,3%
C=C1C(=O)[C@]23C[C@H]1CCC2[C@]1(C)C(=O)CC[C@@](C)(C(=O)O)C1C[C@@H]3O (stereo not given in full),.,-5,-43%,-18,.,-50%
CC(C)Nc1ncnc2c1ncn2[C@H]1CN(Cc2cccs2)C[C@@H](CO)O1,.,-9,-20%,13,.,13%
CCN1CCN(c2cc(SC(C)C)nc(-c3ccc(OC)cc3)n2)CC1,0%,-23,-3%,-65*,7%,-74%
COc1ccc2c(c1)CCc1c(C(=O)Nc3ccc(OC)c(OC)c3)noc1-2,0%,34*,?,14,-3%,9%
Cc1ccc(-c2noc(-c3ccno3)n2)cc1,1%,24,-8%,9,-38%,8.9µM*
CCc1cc2c(=O)n(CC(C)C)cnc2s1,0%,0,i,?,11%,11µM*
CC(=O)c1ccc(-n2c(-c3cc(-c4ccco4)[nH]n3)n[nH]c2=S)cc1,0%,-10,11%[57.5 µM],-84*,-44%,9%
Cc1cc(C)n(CC(O)COc2ccc(Cl)cc2Cl)n1 (stereo not given),0%,4,-24%,-3,-10%[56.9 µM],11µM*
CC(CCc1ccccc1)NC(=O)CCNC(=O)c1ccccc1Cl (stereo not given),-1%,-2,-1%,0,6%,18%
O=[N+]([O-])c1cccc(/C=N/n2c(COc3ccccc3)n[nH]c2=S)c1,-1%,-31,i,-2,-25%,-1%
CCSc1nc2ccccc2n1CCOc1ccccc1,-1%,0,-1%,-11,-3%,14µM*
COc1ccc(NC(=S)N2CCC(C(O)(c3ccccc3)c3ccccc3)CC2)cc1,-1%,-5,-12%,-8,-17%,-17%
CC(=O)N1CCc2cc(S(=O)(=O)NC(Cc3ccccc3)C(=O)Nc3cc(C)ccn3)ccc21 (stereo not given),0%,-12,-42%[57.5 µM],-71*,-10%,-5%
COc1ccc(Cl)cc1C(=O)NNC(=O)C1COc2ccccc2O1 (stereo not given),0%,0,-4%,12,?,-15%
CCOc1ccc(CCNC(=O)C(CC(C)C)N2Cc3ccccc3C2=O)cc1OCC (stereo not given),.,-3,-11%,.,14%,.
COc1ccc([C@H]2CC(=O)C=C(c3ccc(F)cc3OCc3ccccc3)C2)cc1OC,-1%,73*,-31%,116,15%,-61%
SMILES,B2AR arrestin,DRD3 agonist,PTHR1 agonist,D3 antag,RGS4 inhibitor,BRCA1 expr act
Cc1cc(Br)cn2c(Cc3ccccc3)c(-c3cccc(Br)c3)nc12,.,-12,9%,-51*,.,-24%
CCCCNC(=O)C(CC)Sc1nnc(-c2ccc(OC)c(OC)c2)c(-c2ccc(OC)c(OC)c2)n1 (stereo not given),.,5,i,.,4%,.
O=C(C[C@H]1C/C=C\CC[C@H](Cc2ccc(F)cc2)C(=O)O[C@@H](c2ccccc2)CNC1=O)N[C@@H](CO)Cc1ccccc1,0%,-28,-12%,-17,-4%,-72%
COc1cccc(CN2CCCC(C(=O)N3CCCCC3)C2)c1OC (stereo not given),0%,-6,-24%,-61*,-21%,-1%[1.84 µM]
N/C(=N\OC(=O)c1ccc2c(c1)OCO2)c1cccnc1,1%,3,-39%,0,-9%,10µM*
CCc1nnc(NC(=O)c2ccc(COc3ccc(C)cc3)o2)s1,0%,0,-11%,6,-8%,5µM*
O=C(Nc1ccc2c(c1)Cc1ccccc1-2)c1cccnc1,-1%,1,-17%,-2,10%[56.9 µM],2.8µM*
C=CCNC(=O)c1ccc(-c2nc(-c3ccc(Cl)cc3Cl)cs2)cc1,0%,1,-7%[57.5 µM],34,-12%,11µM*
OC(c1ccc(F)c(F)c1)c1nc(-c2cccc(F)c2)cs1 (stereo not given),.,8,-7%,-25,.,11%
O=C(Nc1cccc(F)c1)Nc1ccc2c(c1)CCC2,-1%,-1,-17%,7,-11%,2µM*
CCCNC(=O)c1onc(CSc2nc3ccccc3[nH]2)c1C(=O)NCCC,0%,5,-25%,-3,-16%,0%
CCC(C)Sc1nnc(NC(=O)C2CCN(C(=O)c3ccco3)CC2)s1 (stereo not given),0%,-11,8%,-24,29%,-15%
O=C(O)c1cccc(N/N=C/c2cc(Br)cc(Br)c2O)c1,-1%,-7,-13%,-64*,-27%,69%
CC(CN1c2ccccc2Sc2ccccc21)N(C)C (stereo not given),-1%,-79,-3%,-98*,?,18%
COc1cc(OC)cc(-c2noc([C@@H]3O[C@H](CO)[C@H](O)[C@H](O)[C@H]3O)n2)c1,.,4,i,11,.,20%
O=C1OC2(CCCCC2)CC2=C1C1O[C@](CCCCN3C(=O)c4ccccc4C3=O)(Cc3ccccc31)O2,-1%[9.22 µM],.,.,.,.,.
Brc1ccccc1CN1CCN(Cc2c[nH]c3ccccc23)CC1,.,-14,i,-80*,-31%,-92%
C[C@H](CO)N1C[C@H](C)[C@@H](CN(C)S(C)(=O)=O)Oc2ccc(NC(=O)C3CCCCC3)cc2C1=O,0%,52*,-41%,20,24%,-6%
COc1cc(OC)cc(C(=O)N2CCC(N3CCN(c4ccccc4)CC3)CC2)c1,0%,8,4%[57.5 µM],-63*,-16%,-28%
COc1ccc(-c2cc3nc4ccccc4n3c(N)c2C#N)cc1,-1%,14,i,-1,4%[11.4 µM],4µM*

# Screens: PubChem, National Center for Advancing Translational Sciences (NCATS)
